PubChem BioAssay (NCATS)

biological target: Glucocorticoid receptor (Homo sapiens) (UniProt P04150); experiment: GR-GFP Redistribution (AID 450); details: U2OS GR-GFP nuclear translocation, laser cytometry, 2 h; series mostly up to 20.6 µM
Potency is read from the fitted curve at half-maximal effect.

Sequence of Glucocorticoid receptor (Homo sapiens) (P04150 whole entry, looked up): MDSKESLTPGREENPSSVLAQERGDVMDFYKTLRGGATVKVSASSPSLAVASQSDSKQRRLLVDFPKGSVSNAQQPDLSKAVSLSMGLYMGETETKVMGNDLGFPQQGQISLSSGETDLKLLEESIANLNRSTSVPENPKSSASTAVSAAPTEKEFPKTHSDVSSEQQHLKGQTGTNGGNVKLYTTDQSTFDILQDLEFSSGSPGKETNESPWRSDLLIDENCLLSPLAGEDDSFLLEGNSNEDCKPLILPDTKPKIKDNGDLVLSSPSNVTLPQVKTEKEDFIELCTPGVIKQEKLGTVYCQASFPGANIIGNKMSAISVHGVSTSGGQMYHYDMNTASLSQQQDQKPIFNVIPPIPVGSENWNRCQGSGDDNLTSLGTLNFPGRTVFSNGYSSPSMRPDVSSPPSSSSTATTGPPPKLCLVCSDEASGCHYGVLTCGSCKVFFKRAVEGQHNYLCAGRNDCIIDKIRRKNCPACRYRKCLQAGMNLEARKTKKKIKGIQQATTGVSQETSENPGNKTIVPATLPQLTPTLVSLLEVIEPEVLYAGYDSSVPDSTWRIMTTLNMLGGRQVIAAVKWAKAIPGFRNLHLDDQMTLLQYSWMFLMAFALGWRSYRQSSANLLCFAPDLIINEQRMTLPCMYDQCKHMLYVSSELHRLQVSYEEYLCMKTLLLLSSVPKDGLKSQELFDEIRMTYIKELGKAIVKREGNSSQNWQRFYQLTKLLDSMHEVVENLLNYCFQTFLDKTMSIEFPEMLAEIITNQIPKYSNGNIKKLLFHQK

Potency, inactive:
O=C(NCCCNCc1ccccc1)/C(=N\O)c1ccccc1 > 20.6 µM
COc1cc(/C=N/n2nnnc2N)ccc1O > 20.6 µM
C(=N\n1cnnc1)/c1cccc(Oc2ccccc2)c1 > 20.6 µM
COc1ccc(CCNC(=O)c2ccc(=O)[nH]n2)cc1OC > 20.6 µM
COc1ccc(OC)c(C2C(C#N)=C(N)Oc3cc(C)n(Cc4ccccn4)c(=O)c32)c1 (configuration not stated) > 20.6 µM
COc1ccc(-n2ncc3c(Nc4cccc(C)c4)ncnc32)cc1 > 20.6 µM
COc1cccc(NC(=O)CSC2=C(C#N)C(c3ccco3)C3=C(CCCC3=O)N2)c1 (configuration not stated) > 20.6 µM
Cc1cc(=O)oc(C)c1C(=O)N1CCN(C)CC1 > 20.6 µM
c1ccc(SCc2nc3ccccc3[nH]2)nc1 > 20.6 µM
CCOC(=O)c1[nH]c2ccccc2c1N=CN(CC)CC > 20.6 µM
CC(=O)c1c(N)nc2n(c1=O)CCCCC2 > 20.6 µM
COc1ccc(OC)c(N=C(C)C2=C(O)COC2=O)c1 > 20.6 µM
O=C(COc1ccc(Cl)cc1)Nc1ccccc1CO > 20.6 µM
O=C(c1coc(=O)c(Br)c1)N1CCCc2ccccc21 > 20.6 µM
CCN(CC)C(=O)CN(C#N)c1nc(NC(C)C)nc(NC(C)C)n1 > 20.6 µM
Nc1nonc1-c1noc(N2CCOCC2)n1 > 20.6 µM
CCCOc1cccc(C2/C(=C(/O)c3ccc(F)cc3)C(=O)C(=O)N2CCN(C)C)c1 (configuration not stated) > 20.6 µM
